From ChEMBL document CHEMBL3988442, “University of Dundee, Small-Polar-MMV Screening Library” (2021) come the findings set out here.

In test [1] the target is T1, Aspartate--tRNA(Asp/Asn) ligase (Mycobacterium tuberculosis (strain ATCC 25618 / H37Rv)) (UniProt P9WFW3). Further: in the data most compounds retested in dose-response had high values.
T1 sequence (whole entry): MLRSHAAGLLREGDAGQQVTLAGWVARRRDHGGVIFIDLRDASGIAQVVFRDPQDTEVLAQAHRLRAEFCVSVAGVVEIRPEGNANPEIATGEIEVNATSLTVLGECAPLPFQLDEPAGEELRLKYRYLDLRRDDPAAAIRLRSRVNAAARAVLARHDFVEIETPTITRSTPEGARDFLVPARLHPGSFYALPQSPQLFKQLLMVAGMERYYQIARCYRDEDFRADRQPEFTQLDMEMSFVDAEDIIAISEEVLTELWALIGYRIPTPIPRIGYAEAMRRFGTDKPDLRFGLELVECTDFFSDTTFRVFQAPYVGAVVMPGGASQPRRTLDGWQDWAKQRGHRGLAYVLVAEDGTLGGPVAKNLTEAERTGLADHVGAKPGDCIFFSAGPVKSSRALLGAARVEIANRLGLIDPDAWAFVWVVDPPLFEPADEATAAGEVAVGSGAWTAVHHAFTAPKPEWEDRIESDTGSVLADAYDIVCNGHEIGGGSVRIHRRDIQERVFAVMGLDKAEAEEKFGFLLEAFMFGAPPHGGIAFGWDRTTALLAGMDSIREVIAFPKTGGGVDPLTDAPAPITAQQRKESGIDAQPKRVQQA
In words: Assay for Asp RNA synthetase-1 from Mycobacterium tuberculosis. It is filed as functional. The following applies: 30 µM. Also on record: scale not given: direction of the effect not stated beside the values.

The target of test [2] is Shiga toxin 2 (Escherichia coli O157:H7) (UniProt P09385+P09386). In words: E. coli 0.157:H7 Shiga Toxin SOP - stx2 screening assay. The test is classed as functional. Also on record: scale not given: direction of the effect not stated beside the values. The following applies: 30 µM.

Regarding `COc1ccccc1Oc1ncccc1CNC(=O)C(C)N1CCCC1` (stereo not given), the Percent Effect in test [1] is -0.0279%; in test [2], 6.37%.
On the same counts, the results for `Cc1nocc1C(=O)N1CCc2c(CN(C)C(C)C)n[nH]c2C1` are 0.866% and 3.98%.
On the same counts, the results for `CCCn1ncc2c(C(=O)Nc3cnn(CC)c3C)cc(C3CC3)nc21` are -1.49% and -0.924%.
For `CCc1nc(CN(C(C)=O)C2CCN(CCc3cnn(C)c3)C2)no1` (stereo not given), the Percent Effect in test [1] was -5.05%; in test [2], -15.6%.
For the molecule `Cc1ccc(C(=O)NC(CN2CCCC2=O)c2ccccc2)c(=O)[nH]1` (stereo not given), the Percent Effect in test [1] was -6.44%; in test [2] it was 2.19%.
With `C[C@H](O)CNC(=O)c1cnc(-c2ccccc2)nc1O`, the Percent Effect in test [1] is 2.44%; in test [2], -10.8%.
Taken in the same sequence, the figures for `O=C(NCC(O)c1cccc(F)c1)c1cccnc1O` (stereo not given) were -2.85% and -19%.
For `O=C(O)C1(Cc2cccc(-c3ccc(F)c(F)c3)c2)CCOCC1`, the Percent Effect in test [1] is 4.93%; in test [2] it was 7.92%.
On the same counts, the results for `CCCS(=O)(=O)N1CCC2(CN(c3cnn(C)c3)C(=O)CN2C)C1` (stereo not given) are -0.662% and -13.9%.
Taken in the same sequence, the figures for `CC(C)C(NC(=O)NCC1(CO)CC1)c1nnc2n1CCC2` (stereo not given) were -3.28% and 19.7%.
On the same counts, the results for `O=C(Cc1cccc(Cl)c1)N[C@@H]1CCNC[C@H]1O` are -3.06% and 49.4%.
With `COc1ccccc1C1CNC(=O)c2nc(-c3cnn(C)c3)[nH]c2C1` (stereo not given), the Percent Effect is 1.33% in test [1] and -58% in test [2].
Taken in the same sequence, the figures for `O=C1NC2(CCN(Cc3nccs3)CC2)CC1c1ccncc1` (stereo not given) were 0.717% and 2.04%.
With `Cc1cc(N2CCN(C(=O)c3cc(Cl)c[nH]3)CC2)nc(N)n1`, the Percent Effect was 3.4% in test [1] and -96.7% in test [2].
Taken in the same sequence, the figures for `COc1cc(CNCc2c(C)nn(C)c2N(C)C)ccn1` were 3.75% and 13%.
Take `CC(c1nc(C2CC2)no1)N1CCN(c2ccc(C#N)cn2)CC1` (stereo not given): the Percent Effect in test [1] was -0.15%; in test [2], -13.8%.
On the same counts, the results for `CCn1cc(CN2CCCN(C(=O)C3=NN(C)C(=O)CC3)CC2)cn1` are 0.98% and 10.4%.
Taken in the same sequence, the figures for `c1cnn(Cc2cn3c(n2)CN(Cc2nccs2)CC3)c1` were -2.35% and -23.5%.
On to `O=C(c1ccco1)N1C[C@H]2CCCN(Cc3cccs3)[C@H]2C1`, for which the Percent Effect in test [1] is 6.24%; in test [2] it was -1.93%.
On the same counts, the results for `Cc1ccc(CN2CC[C@H]3C[C@@H](c4nc(C5CC5)cs4)O[C@@H]3C2)o1` are 11.7% and -16.4%.
Taken in the same sequence, the figures for `Cc1ncsc1C(=O)NCCSCc1cccs1` were 2.21% and -24.7%.
Taken in the same sequence, the figures for `O=C1COc2ccc(C(=O)NS(=O)(=O)c3ccc(F)cc3F)cc2N1` were 0.0843% and 17.8%.
With `O=C(C1CCCc2[nH]ncc21)N1CCCC1` (stereo not given), the values for the Percent Effect in test [1] and in test [2] were 2.61% and -4.59%, respectively.
Taken in the same sequence, the figures for `COCC1CN(Cc2ccncc2)Cc2nnn(CC3CC3)c21` (stereo not given) were 0.981% and -28.3%.
Taken in the same sequence, the figures for `CC(Cn1ccnc1)NC(=O)C1(c2ccc3c(c2)OCCO3)CCCC1` (stereo not given) were -0.0286% and -20.7%.
On the same counts, the results for `Cc1nc2c(c(C)c1CC(=O)NCc1cccc(C#N)c1)c(=O)[nH]n2C` are 0.634% and 25.4%.
As for `Cn1ccc(CN2CCCC2c2ccc3c(c2)OCCCO3)cc1=O` (stereo not given), the Percent Effect in test [1] is -1.54%; in test [2] it was -60%.
On the same counts, the results for `N#Cc1cccc(N2CC3(CCN(C(=O)c4cccnc4)C3)CC2=O)c1` (stereo not given) are 2.09% and -13.7%.
On the same counts, the results for `O=C(c1ccc(Cl)o1)N1CCCN(Cc2cscn2)CC1` are -7.87% and 6.75%.
`Cc1ccn(-c2cccc(C(=O)N3CCCC(n4ccnc4C)C3)c2)n1` (stereo not given): the Percent Effect in test [1] is -0.301%; in test [2], -7.17%.
On the same counts, the results for `COc1ccc2c(c1)OCC(CNC(=O)c1ccncc1)C2` (stereo not given) are -2.83% and 17.7%.
Taken in the same sequence, the figures for `COC(=O)CNC(=O)CSCc1nc(O)c2cc(C(C)C)sc2n1` were -0.639% and -7.38%.
On the same counts, the results for `O=C(NCCNc1ncccn1)N(Cc1ccc(F)cc1F)C1CC1` are -3.51% and 12.1%.
Turning to `Cc1cc2c(=O)n3c(nc2s1)CCN(Cc1ccncc1)CC3`, the results for the Percent Effect in test [1] and in test [2] were -2.01% and -22.9%, respectively.
Take `Fc1cccnc1OC[C@@]12CCO[C@@H]1CCN(CC1CCOCC1)C2`: the Percent Effect is 0.353% in test [1] and 1.39% in test [2].
In the case of `CCN(CC)CCNC(=O)c1ccn(COc2cc(C)cc(C)c2)n1`, the results for the Percent Effect in test [1] and in test [2] were -3.4% and -48.5%, respectively.
On the same counts, the results for `O=C(CCn1cnnc1)N1CCCC(c2ncc[nH]2)C1` (stereo not given) are 5.32% and -29.4%.
Taken in the same sequence, the figures for `CC(C)c1cc(C(=O)NCCN2CCCS2(=O)=O)n[nH]1` were -5.19% and -14.6%.
As for `Cc1ccc(-c2cc(CNC(=O)N3CCOC(C)C3)on2)cc1` (stereo not given), the Percent Effect in test [1] worked out at 0.699%; in test [2], 9.22%.
Taken in the same sequence, the figures for `Cc1cc(C(=O)N2C[C@@H](C(=O)O)[C@H](c3ccccc3C)C2)c(C)o1` were 6.11% and -22%.
As to `Cc1cccc(C2(CNC(=O)CCN3C(=O)CCC3=O)CCCC2)c1`, the values for the Percent Effect in test [1] and in test [2] were -4.05% and 9.87%, respectively.
On the same counts, the results for `CNc1cncc(C2CCCN2Cc2c[nH]cn2)n1` (stereo not given) are 7.49% and 7.95%.
On the same counts, the results for `c1cc(-c2nc(CN3CCn4c(nnc4C4CC4)C3)cs2)cs1` are -2.61% and -11.5%.
On the same counts, the results for `Cc1noc(C2CCN(C(=O)CCNc3ncccn3)CC2)n1` are 0.856% and -36.4%.
For `Cc1occc1C(=O)N1CCc2ncnc(-c3cnn(C)c3)c2CC1`, the Percent Effect in test [1] was -0.55%; in test [2] it was -3.59%.
Taken in the same sequence, the figures for `CC(=O)N1CCO[C@@H]2CN(C(=O)c3cc(C)oc3C)CC[C@@H]2C1` were 4.81% and -5.49%.
On the same counts, the results for `COc1cccc2c1ccn2CCC(=O)NCCCC(=O)O` are -1.42% and -21%.
On the same counts, the results for `COCCN1CCC(Cc2cncc(-c3ccc(C(=O)O)cc3)n2)C1` (stereo not given) are 4.51% and 8.34%.
Turning to `O=C(c1cscn1)N1CCC2(CCN(Cc3cccs3)CC2)C1`, the Percent Effect in test [1] was -4.17%; in test [2], -7.4%.
On the same counts, the results for `Cc1nc(C(=O)N2CCCC2c2c(C)nn(C)c2C)ccc1C#N` (stereo not given) are -1.21% and -18%.
